Laboratory results as given in PubChem BioAssay (NCI).
Compounds without any hit were thinned out: in the full panel of roughly 83,000, 20% have a hit.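 Method: cells in 96-well plates; compound added at one concentration; 48 h incubation; percent growth measured; values under 10 scored active.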 The source made the active and inactive calls.

Tests used:
Assay in all cases: NCI-60 one-dose screen, 48 h (100 = growth as untreated, 0 = no growth, -100 = all killed)
Settings in all cases: 10 µM unless noted
[1] = test system: RPMI-8226 leukemia
[2] = test system: OVCAR-8 ovarian
[3] = test system: OVCAR-5 ovarian
[4] = test system: OVCAR-4 ovarian
[5] = test system: IGROV1 ovarian
[6] = test system: OVCAR-3 ovarian
[7] = test system: HS 578T breast
[8] = test system: NCI/ADR-RES ovarian
[9] = test system: T-47D breast

Measured: growth

COc1cc(/C=C2\CCC/C(=C\c3cc(CN4CCCCC4)c(O)c(OC)c3)C2=O)cc(CN2CCCCC2)c1O
inactive: [1] 55.5% | [2] 80.6% | [3] 114% | [4] 60.9% | [5] 88.2% | [6] 65.2% | [7] 81.4% | [8] 87.2% | [9] 104%

COc1ccc(/C(C#N)=C/c2nc3c(N4CCOCC4)nc(Cl)nc3n2C)cc1OC
inactive: [2] 14.5% | [3] 33.3% | [7] 13.2% | [8] 11.7%
active: [1] -7.23% | [4] -25% | [5] 3.01% | [6] -86.1% | [9] -17.1%

O=C(NCc1ccco1)C1CN(c2ccc(Cl)cc2)N(c2ccc(Cl)cc2)C1=O (stereo not given)
inactive: [1] 48% | [2] 66.4% | [3] 82.2% | [4] 57.7% | [5] 46.3% | [7] 36.7% | [8] 24.3% | [9] 43.2%
active: [6] 3.64%

S=C1NC2(c3ccccc3)CCC(=S)N2c2ccccc21 (stereo not given)
inactive: [1] 103% | [2] 100% | [3] 103% | [4] 105% | [5] 106% | [6] 119% | [7] 101% | [8] 109% | [9] 106%

OCCNc1nc(Nc2ccc(C3=NN(c4cc(Cl)cc(Cl)c4)C(c4ccc(C(F)(F)F)cc4)C3)cc2)nc(N2CCOCC2)n1 (stereo not given)
inactive: [1] 71.7% | [2] 68.1% | [3] 95.3% | [4] 64% | [5] 93% | [6] 86.1% | [7] 62.8% | [8] 68.3% | [9] 64.1%

COC(=O)/C(CCC=C(C)C)=C1\[C@@H](OC(C)=O)C[C@@]2(C)[C@H]1CC(=O)N[C@H]1[C@@]3(C)CCNC(=O)[C@@H](C)[C@@H]3CC[C@@]12C
inactive: [1] 97.8% | [2] 98.3% | [3] 102% | [4] 101% | [5] 105% | [6] 107% | [7] 97.1% | [8] 106% | [9] 88.9%

Cc1ccccc1CNC(=O)C1CN(c2ccc(Cl)cc2)N(c2ccc(Cl)cc2)C1=O (stereo not given)
inactive: [1] 65% | [2] 87.9% | [3] 91.8% | [4] 84.1% | [5] 89.7% | [6] 81.1% | [7] 85.5% | [8] 84.3% | [9] 71.6%

O=c1c2cccc(F)c2sc2c(N3CCNCC3)nc3ccccc3c12
inactive: [2] 32.7% | [3] 61.9% | [4] 46.9% | [5] 28.3% | [6] 30.9% | [7] 34.8% | [8] 42.6% | [9] 36.3%
active: [1] 1.83%

COc1cc(/C=C2\CN(C)C/C(=C\c3cc(CN4CCCC4)c(O)c(OC)c3)C2=O)cc(CN2CCCC2)c1O
inactive: [1] 81% | [2] 65.5% | [3] 94.5% | [4] 65.8% | [5] 82% | [6] 50% | [7] 87.8% | [8] 100% | [9] 79.7%

COc1ccc(/C=C2/SC(=O)N(CC(=O)N3CCN(c4cc5c(cc4F)c(=O)c(C(=O)O)cn5C4CC4)CC3)C2=O)cc1
inactive: [1] 119% | [2] 93.9% | [3] 103% | [4] 107% | [5] 96% | [6] 115% | [7] 99.9% | [8] 99.4% | [9] 104%

c1ccc2c(c1)oc1cc3sccc3nc12
inactive: [1] 99.4% | [2] 101% | [3] 109% | [4] 102% | [5] 95.8% | [6] 107% | [7] 101% | [8] 102% | [9] 101%

O=c1c(-c2nc3ccccc3[nH]2)cc2ccccc2n1Cc1cn(Cc2ccccc2Cl)nn1
inactive: [1] 12.4% | [2] 50.4% | [3] 78.2% | [5] 27.9% | [6] 19.8% | [7] 19.2% | [8] 40.6% | [9] 66.4%
active: [4] -22%

NCCNc1nc2ccccc2c2c(=O)c3cc(F)cc(Cl)c3sc12
active: [1] -33.1% | [2] -49.2% | [3] -81.6% | [4] -73.4% | [6] -88.6% | [8] -44.9% | [9] -45.6%
inactive: [5] 71.9% | [7] 59.9%

CCCCCCCCCCCCCCn1cc(C2=C(c3coc4ccc(OC)cc34)C(=O)NC2=O)c2ccccc21
inactive: [1] 122% | [2] 91.8% | [3] 93.8% | [4] 102% | [5] 81.6% | [6] 102% | [7] 98.5% | [8] 98.9% | [9] 96.2%

CNC(=O)c1cc(Oc2ccc(CC(=O)Nc3cc(C(C)(C)C)cn3C)cc2)ccn1
inactive: [1] 53.1% | [2] 65.2% | [3] 116% | [4] 48.9% | [5] 67% | [6] 81.6% | [7] 86.9% | [8] 72.4% | [9] 48.9%

CC(=O)c1ccc(Nc2nc(NCCO)nc(Nc3ccc(Cl)cc3)n2)cc1
inactive: [1] 89.5% | [2] 93.4% | [3] 96.1% | [4] 95.7% | [5] 98.7% | [6] 95.5% | [7] 87.2% | [8] 91.9% | [9] 79.9%

O=C(/C=C/c1ccc(Cl)cc1)c1ccc(Nc2nc(NCCO)nc(N3CCOCC3)n2)cc1
inactive: [1] 12.3% | [2] 83.6% | [3] 101% | [4] 93% | [5] 84% | [6] 63.1% | [7] 90.7% | [8] 88.9% | [9] 67.1%

Cc1cccc2c(=O)c3c(sc12)c(NCCN)nc1ccccc13
inactive: [7] 37.1%
active: [1] -37.9% | [2] -25% | [3] -46.9% | [4] -24.4% | [5] -70.1% | [6] -89.6% | [8] -45.5% | [9] -50.2%

O=c1c(-c2nc3ccccc3[nH]2)cc2ccccc2n1Cc1cn(Cc2ccc(F)cc2)nn1
inactive: [1] 16.7% | [2] 28.5% | [4] 43.5% | [8] 31.7% | [9] 42.3%
active: [3] -20.5% | [5] 9.95% | [6] 3.02% | [7] -6.42%

COc1ccc(/C=c2\sc3n(c2=O)NC2C(N=3)N(C)C(=O)N2C)cc1 (stereo not given)
inactive: [1] 96.1% | [2] 101% | [3] 95.1% | [4] 100% | [5] 99.8% | [6] 102% | [7] 95.9% | [8] 100% | [9] 102%

O=C(CSc1nc2ccccc2c(=O)n1-c1ccccc1)Nc1ccc(C(=O)/C=C/c2ccc(Cl)cc2)cc1
inactive: [1] 91.5% | [2] 103% | [3] 98.4% | [4] 105% | [5] 97.3% | [6] 104% | [7] 106% | [8] 106% | [9] 107%

Cn1c(/C=C(\C#N)c2cccc(C(F)(F)F)c2)nc2c(N3CCOCC3)nc(Cl)nc21
inactive: [8] 20.1%
active: [1] -23.4% | [2] 7.88% | [3] -53.7% | [4] -56.4% | [5] -27.7% | [6] -85% | [7] -12% | [9] -36.6%

CC(=O)c1ccc(NC(=O)Nc2ccc(S(=O)(=O)Nc3ccc(Cl)nn3)cc2)cc1
inactive: [1] 108% | [2] 98.7% | [3] 95.3% | [4] 110% | [5] 99.5% | [6] 108% | [7] 98.4% | [8] 103% | [9] 101%

COc1cc(/C=C/C(=O)c2ccc(Nc3nc(NCCO)nc(N4CCOCC4)n3)cc2)cc(OC)c1OC
active: [1] -21% | [6] 2.88% | [7] 9.53%
inactive: [2] 11.6% | [3] 34% | [4] 23.9% | [5] 20.6% | [8] 53.7% | [9] 32.1%

O=C(c1nc2ccccc2[nH]1)C1C(c2cccc([N+](=O)[O-])c2)C2CC3CCCCC3N2[C@@]12C(=O)Nc1cc(Cl)ccc12 (stereo not given in full)
inactive: [2] 45.1% | [3] 32% | [4] 27.5% | [5] 10.3% | [6] 45.5% | [7] 33.6% | [8] 39.7% | [9] 38.4%
active: [1] 7.96%

CNCCNc1nc2ccccc2c2c(=O)c3cc(OC)ccc3sc12
inactive: [2] 26.3% | [3] 70.8% | [4] 29.7% | [5] 42.8% | [7] 56% | [8] 51.5%
active: [1] -17.2% | [6] -40.7% | [9] -33.6%

Cc1cccc2c(=O)c3c(sc12)c(NCCCNCCO)nc1ccccc13
inactive: [2] 45.4% | [3] 74.4% | [4] 54.3% | [5] 15.1% | [6] 64.5% | [8] 60.5% | [9] 62.7%
active: [1] -26.5%

C=C1C(=O)O[C@H]2[C@H]1CC/C(COC(=O)/C=C\C(=O)O)=C\CC[C@@]1(C)O[C@@H]21
inactive: [1] 114% | [2] 101% | [3] 93.8% | [4] 113% | [5] 107% | [6] 113% | [7] 103% | [8] 101% | [9] 100%

COc1cccc2c(=O)c3c(sc12)c(NCCCNCCO)nc1ccccc13
inactive: [1] 29.1% | [2] 49.8% | [3] 77.8% | [4] 42.4% | [5] 26.2% | [6] 54.6% | [7] 35.9% | [8] 60.6% | [9] 72.1%
